PNC inhibitor: inhibitors of perinucleolar compartment assembly | 140,000 tested, 3.1% active | PC3M PTB-GFP, PNC prevalence imaging, 16 h; stronger effect = lower value | activity change (PNC), negative = inhibition, % at 10 µM;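 active = readout at or below -70, meaning at least 70% loss of cells showing the perinucleolar compartment, a nuclear body marking cancer cells; inconclusive = readout between -30 and a set limit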
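PC3M cells stably expressing PTB-GFP, 750–1000 cells/well, treated 16 h at 37 °C with compound (23 nl of library stock), in duplicate. After paraformaldehyde fixation and Hoechst stain, imaged at 20x; PNC prevalence scored by image analysis.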
ALOX15B inhib: blocks human 15-lipoxygenase 2 activity | O15296 | purified 15hLO-2, xylenol orange hydroperoxide absorbance | Potency, µM (top dose mostly 57.1 µM), hits mostly inhibitors | 110,000 tested, 0.56% active | AID 881; note: nearly all actives have a fitted effect of over 60% in size
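Purified human 15hLO-2 (50 nM) preincubated 15 min with compound, then 45 uM arachidonic acid for 90 min at RT in 25 mM Hepes pH 7.5, 0.01% Triton X-100. Hydroperoxide detected by Fe-xylenol orange; 573/405 nm absorbance ratio.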
ALOX12 inhib: blocks human 12-lipoxygenase activity; P18054; purified 12-hLO, xylenol orange hydroperoxide absorbance; Potency, µM (titrated, usually from 57.1 µM), hits mostly inhibitors; 150,000 tested, 0.12% active; AID 1452; note: nearly all actives have a fitted effect of over 55% in size
Target sequence (P18054 whole entry, looked up): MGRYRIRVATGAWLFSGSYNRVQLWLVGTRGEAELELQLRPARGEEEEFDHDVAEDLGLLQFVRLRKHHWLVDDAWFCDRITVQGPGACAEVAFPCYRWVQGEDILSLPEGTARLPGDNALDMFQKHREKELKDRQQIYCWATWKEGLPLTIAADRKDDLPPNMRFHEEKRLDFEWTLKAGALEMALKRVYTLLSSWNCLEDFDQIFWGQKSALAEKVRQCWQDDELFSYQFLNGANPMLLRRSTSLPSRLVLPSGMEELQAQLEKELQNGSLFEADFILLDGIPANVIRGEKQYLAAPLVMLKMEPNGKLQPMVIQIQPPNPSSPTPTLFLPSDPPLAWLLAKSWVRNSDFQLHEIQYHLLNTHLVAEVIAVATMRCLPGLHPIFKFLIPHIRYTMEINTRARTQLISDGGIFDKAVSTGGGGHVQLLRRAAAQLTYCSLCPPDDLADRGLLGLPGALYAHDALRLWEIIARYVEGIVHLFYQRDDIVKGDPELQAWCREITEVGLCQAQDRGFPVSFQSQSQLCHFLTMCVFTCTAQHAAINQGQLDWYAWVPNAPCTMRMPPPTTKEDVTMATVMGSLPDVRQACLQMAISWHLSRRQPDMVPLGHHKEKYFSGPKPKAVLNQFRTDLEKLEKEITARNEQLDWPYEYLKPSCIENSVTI
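150 nM 12hLO, 25 mM Hepes pH 7.0 + 0.01% Triton X-100; cpd preinc 15 min RT; 40 uM arachidonic acid, 30 min RT; Fe-XO 30 min; A573/A405 ratio as read-out.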
IMPase cell inh: cell-permeable inhibitors of inositol monophosphatase (IMPase); inhibition (IP1 accumulation), % at 46.1 µM; CHO-M1 cells, IP1 accumulation, HTRF TR-FRET ratio; P97697; 120,000 tested, under 10 active; active = well fitted curve in the direction sought with a large enough effect in the signal ratio, not every such curve was filed as active; inconclusive = small, poorly fitted or top-dose-only effect, or a change in a side signal; inactive = no such curve, though single readings can be large or run the other way; the % refers to the signal ratio;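 note: cells stimulated with carbachol in lithium chloride buffer; higher means more IMPase inhibition seen as more IP1 and lower FRET ratio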
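CHO-M1, 2000 cells/well, cultured 16–30 h; cpd up to 46 uM; carbachol (50 uM solution, stimulation buffer w/ 50 mM LiCl, pH 7.4), 30 min 37C; IP-One TR-FRET, 10 min RT; Ex 320/Em 665, 620; Hill-fit AC50.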
Large screens that a line does not name were inactive. The list is not random: actives were taken first. Their share in the collection is about 3%. Unless noted, calls come from the whole dose curve; as a rule, active = well fitted curve in the direction sought with a large enough effect; inconclusive = small, poorly fitted or top-dose-only effect, or another doubt; inactive = no such curve, though single readings can be large; an effect the other way counts as inactive or inconclusive.

COc1ccccc1NC(=O)CSc1nnc2c3ccccc3n(C(C)C)c2n1	none (no result: PNC inhibitor, ALOX15B inhib, ALOX12 inhib)
CC(=O)OCC(=O)[C@@]1(O)CCC2C3CC(C)C4=CC(=O)C=CC4(C)C3C(O)CC21C (some centres not stated)	none (no result: PNC inhibitor, IMPase cell inh)
O=C(Nc1ccc(-c2noc(CCc3ccccc3)n2)cc1)c1ccco1	PNC inhibitor -89.3
Cc1cccc(OCC(=O)Nc2ccc(S(=O)(=O)N3CCCC3)cc2)c1	PNC inhibitor -99, ALOX15B inhib inconclusive
CCC1CCCCN1C(=O)CSc1nnc(-c2ccc3c(c2)OCCO3)o1 (configuration not stated)	PNC inhibitor -107
CS(=O)(=O)NCCSCc1ccco1	PNC inhibitor -82
CCOc1ncccc1C(=O)Oc1ccc2c(c1)OCO2	none
CC1=C(C(=O)OCc2ccccc2)C(c2ccc(C3CCCCC3)cc2)NC(=O)N1CCCCCC(=O)O (configuration not stated)	ALOX15B inhib 25.1µM (no result: PNC inhibitor, IMPase cell inh)
CCN(CC)C(=O)c1ccc2c(c1[N+](=O)[O-])C(=O)c1ccccc1C2=O	PNC inhibitor -81.8, IMPase cell inh inconclusive (no result: ALOX15B inhib)
O=C(c1ccccc1)c1nnc(-c2ccncc2)o1	none
O=C(OCC1OC2C(Oc3nc(=O)ccn32)C1O)c1ccccc1 (configuration not stated)	PNC inhibitor inconclusive
COc1cc2c(C(=O)NCc3ccc(C)o3)cn(CC(C)C)c(=O)c2cc1OC	PNC inhibitor -108.4
CCOc1cccc(OCCn2cnc3ccccc3c2=O)c1	PNC inhibitor -91 (no result: ALOX15B inhib, IMPase cell inh)
CCN(CC)C(=O)c1cccc2c1C(=O)c1ccccc1-2	PNC inhibitor inconclusive (no result: ALOX15B inhib)
CCC(=O)Nc1ccc(/C(C)=N\NS(=O)(=O)c2ccc(C)cc2)cc1	none
O=C(Nc1ccccc1)N1CC[C@@]2(CCCN(C(=O)c3ccco3)C2)C1	none (no result: PNC inhibitor, IMPase cell inh)
Cc1ccc(C)c(N(CC(=O)N/N=C/c2ccc(-c3ccc([N+](=O)[O-])cc3)o2)S(=O)(=O)c2ccccc2)c1	PNC inhibitor inconclusive, ALOX15B inhib inconclusive
CN[C@]1(C)[C@H]2CC[C@@H](C2)C1(C)C	none (no result: PNC inhibitor)
O=C(NC1(C(F)(F)F)NC(=O)N(CCc2ccccc2)C1=O)c1ccccc1F (configuration not stated)	none (no result: PNC inhibitor, ALOX15B inhib, ALOX12 inhib)
CCc1ccc(-c2nc(SCC(=O)NCCOC)c(-c3ccc(C)cc3)[nH]2)cc1	none (no result: PNC inhibitor, ALOX15B inhib, ALOX12 inhib)
CCOP(=O)(OCC)C(NC(=O)Nc1cccc(Cl)c1)c1ccccc1 (configuration not stated)	PNC inhibitor -113.4 (no result: ALOX15B inhib, IMPase cell inh)
COc1ccc(OC)c(NC(=O)COC(=O)Cc2ccc(-c3ccccc3)cc2)c1	PNC inhibitor inconclusive (no result: ALOX15B inhib)
CC(=O)Nc1ccc(NC(=O)C(C)OC(=O)CN(C)S(=O)(=O)c2ccc(Cl)cc2)cc1 (configuration not stated)	PNC inhibitor -113.4
CC1=C(C(=O)Nc2ccccc2)C(c2ccco2)C(C#N)=C(SCC(=O)Nc2cccc(C)c2C)N1 (configuration not stated)	PNC inhibitor -82
COc1cc(OC)c(Nc2nc3ccc(C(=O)c4ccccc4)cc3n3c(C)nnc23)cc1Cl	none (no result: PNC inhibitor, ALOX15B inhib, ALOX12 inhib)
CCCCSc1nnc2c(n1)OC(c1ccc(C)s1)Nc1ccccc1-2 (configuration not stated)	none (no result: PNC inhibitor, ALOX15B inhib, ALOX12 inhib)
Cc1nn(CC(C)C)c(=S)[nH]c1=O	PNC inhibitor -83
Cc1noc(C)c1-c1cc(NCc2ccccc2)ncn1	none (no result: PNC inhibitor, IMPase cell inh)
CC(C)c1nc2sc3c(c2c(=O)o1)CCCC3	PNC inhibitor -94
CCn1cc(/C=N\NC(=O)Cc2ccc([N+](=O)[O-])cc2)c(C)n1	none (no result: ALOX15B inhib, IMPase cell inh)
CCCC1C(C#N)=C(N)Oc2n[nH]c(C(C)(C)C)c21 (configuration not stated)	PNC inhibitor -113.6
Cc1cc(/C=C2\SC(=Nc3ccc(F)cc3)NC2=O)c(C)n1-c1ccc(S(N)(=O)=O)cc1	PNC inhibitor -99.1, ALOX15B inhib inconclusive
O=C(Nc1cc2c(oc1=O)CCCC2=O)c1cccc(Cl)c1	PNC inhibitor -106.0
O=C(O)c1ccc(CNc2ccccc2C(=O)O)cc1	PNC inhibitor -130.7
NNc1nc(-c2ccccc2)cc(-c2ccccc2O)n1	PNC inhibitor -106.0
Cc1ccc(CCNC(=O)C2CCCN(S(=O)(=O)c3cccc4nsnc34)C2)cc1 (configuration not stated)	PNC inhibitor inconclusive
Cc1ccc(C(=O)O/N=C/c2c(N3CCOCC3)n(C)c3ccccc23)cc1	none (no result: ALOX15B inhib)
Cc1cccc(C)c1NS(=O)(=O)c1ccc(NS(=O)(=O)c2ccc3c(c2)OCCO3)cc1	none (no result: PNC inhibitor, ALOX15B inhib, ALOX12 inhib)
C1=Nc2c(Nc3ccccc3)ncnc2Oc2ccccc21	PNC inhibitor inconclusive
COCCn1c(SCC#N)nnc1-c1ccc(OC)cc1	PNC inhibitor -100 (no result: ALOX15B inhib)
COc1cc2c(cc1OC)C(c1cccnc1)CC(=O)N2 (configuration not stated)	PNC inhibitor -82.0 (no result: ALOX15B inhib)

Screens: PubChem, National Center for Advancing Translational Sciences (NCATS)
